Measured values taken from PubChem BioAssay.
Records with an inconclusive call do not appear. Calls of active or inactive are those of the source. Unless noted, no rule for the calls is given here.

Assays:
[1] = biological target: ATP-dependent translocase ABCB1 (Homo sapiens) (UniProt P08183); experiment: MDR1 (ABCB1) efflux transporter inhibition, cell-based (AID 377; in the data active = fluorescence slope change above about 50%); conditions: MDR1-expressing cells, fluorescent substrate accumulation slope; stronger effect = higher value; concentration not given here
[2] = reducers of polyQ inclusions in PC12 cells, cell-based, NGF-treated PC12, GFPQ80 (AID 1614); conditions: PC12 NGF-treated GFP-polyQ80 inclusion reduction;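 also: lower means fewer inclusions and 0 means no inclusions at all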
[3] = circadian clock period modulators, cell-based, LOPAC library, luminescence reporter (AID 2774); conditions: circadian reporter cells, at 7 µM, actives lie on both sides;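 also: values are relative to mean of DMSO wells on each plate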
[4] = test system: Hepatitis C virus NS3 helicase; experiment: HCV NS3 helicase inhibitors, primary screen, biochemical, fluorescence polarization, LOPAC1280 library (AID 687035; in the data active = inhibition above about 37%); conditions: Purified HCV NS3 helicase, Cy5-dT15 ssDNA binding fluorescence polarization; stronger effect = higher value; concentration not given here
[5] = Cy5 fluorescence quenching or enhancement artefacts, artefact control for HCV NS3 helicase inhibitor project, biochemical, LOPAC1280 (AID 687037); conditions: Cy5-DNA-NS3h complex fluorescence interference counterscreen
[6] = phospholipid biosynthesis inhibitors in animal cells, primary screen, cell-based, LOPAC library, screen 4 (AID 1347384); conditions: phospholipid biosynthesis inhibition screen, at 10 µM
[7] = growth inhibition of DIPG glioma cells, dose response, cell-based, SU-DIPG-XIII, MIPE4.0, CellTiter-Glo, qHTS (AID 1347061; cut-off not given, nearly all actives have AC50 up to about 37 µM;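 also: cells exposed to compound for 48 hours before readout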); conditions: SU-DIPG-XIII viability, CellTiter-Glo ATP luminescence
[8] = growth inhibition of DIPG glioma cells, dose response, cell-based, JHH-DIPG-1, MIPE4.0, CellTiter-Glo, qHTS (AID 1347062; cut-off not given, nearly all actives have AC50 up to about 27 µM); conditions: JHH-DIPG-1 viability, CellTiter-Glo ATP luminescence
[9] = growth inhibition of DIPG glioma cells, dose response, cell-based, SU-DIPG-IV, MIPE4.0, CellTiter-Glo, qHTS (AID 1347063; cut-off not given, nearly all actives have AC50 up to about 30 µM;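 also: compound exposure lasted 48 hours before the viability readout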); conditions: SU-DIPG-IV viability, CellTiter-Glo ATP luminescence
[10] = SU-DIPG-VI glioma cell viability, MIPE4.0 library, CellTiter-Glo luminescence, qHTS (AID 1347066; cut-off not given, nearly all actives have AC50 up to about 30 µM;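 also: cells exposed to compound for 48 hours before readout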); conditions: CellTiter-Glo ATP luminescence
[11] = test system: Aerobactin synthetase IucA (Klebsiella pneumoniae); experiment: IucA aerobactin synthetase inhibitors, biochemical, Tocris library, absorbance (AID 1345561); conditions: purified IucA enzyme assay, absorbance (OD) read-out; stronger effect = lower value;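 tested at 8 µM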;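 also: 100% = enzyme without compound and 0% = no enzyme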
[12] = viability loss in pontine glioma line – cell-based, SU-DIPG-XXV, MIPE5.0, CellTiter-Glo, qHTS, dose response (AID 1347065; cut-off not given, nearly all actives have AC50 up to about 26 µM;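 also: cells exposed to compound for 48 hours before ATP readout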); conditions: CellTiter-Glo ATP luminescence
[13] = growth inhibition of DIPG glioma cells, dose response, cell-based, SU-DIPG-XVII, MIPE5.0, CellTiter-Glo, qHTS (AID 1347060; cut-off not given, nearly all actives have AC50 up to about 26 µM); conditions: SU-DIPG-XVII viability, CellTiter-Glo ATP luminescence
[14] = growth inhibition of DIPG glioma cells, dose response, cell-based, SU-DIPG-XIII, MIPE5.0, CellTiter-Glo, qHTS (AID 1347064; cut-off not given, nearly all actives have AC50 up to about 23 µM;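 as to AC50: cells exposed to compound for 48 hours before the viability read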); conditions: SU-DIPG-XIII viability, CellTiter-Glo ATP luminescence
[15] = JHH-DIPG-1 glioma cell viability, MIPE5.0 library, CellTiter-Glo luminescence, qHTS (AID 1347067; cut-off not given, nearly all actives have AC50 up to about 26 µM;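 also: cells exposed to compound for 48 hours before readout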); conditions: JHH-DIPG-1 glioma viability, CellTiter-Glo ATP luminescence
[16] = SU-DIPG-XXV glioma cell viability, MIPE5.0 library, qHTS (AID 1347068; cut-off not given, nearly all actives have IC50 up to about 30 µM)

Sequence of ATP-dependent translocase ABCB1 (Homo sapiens) (P08183 whole entry, looked up): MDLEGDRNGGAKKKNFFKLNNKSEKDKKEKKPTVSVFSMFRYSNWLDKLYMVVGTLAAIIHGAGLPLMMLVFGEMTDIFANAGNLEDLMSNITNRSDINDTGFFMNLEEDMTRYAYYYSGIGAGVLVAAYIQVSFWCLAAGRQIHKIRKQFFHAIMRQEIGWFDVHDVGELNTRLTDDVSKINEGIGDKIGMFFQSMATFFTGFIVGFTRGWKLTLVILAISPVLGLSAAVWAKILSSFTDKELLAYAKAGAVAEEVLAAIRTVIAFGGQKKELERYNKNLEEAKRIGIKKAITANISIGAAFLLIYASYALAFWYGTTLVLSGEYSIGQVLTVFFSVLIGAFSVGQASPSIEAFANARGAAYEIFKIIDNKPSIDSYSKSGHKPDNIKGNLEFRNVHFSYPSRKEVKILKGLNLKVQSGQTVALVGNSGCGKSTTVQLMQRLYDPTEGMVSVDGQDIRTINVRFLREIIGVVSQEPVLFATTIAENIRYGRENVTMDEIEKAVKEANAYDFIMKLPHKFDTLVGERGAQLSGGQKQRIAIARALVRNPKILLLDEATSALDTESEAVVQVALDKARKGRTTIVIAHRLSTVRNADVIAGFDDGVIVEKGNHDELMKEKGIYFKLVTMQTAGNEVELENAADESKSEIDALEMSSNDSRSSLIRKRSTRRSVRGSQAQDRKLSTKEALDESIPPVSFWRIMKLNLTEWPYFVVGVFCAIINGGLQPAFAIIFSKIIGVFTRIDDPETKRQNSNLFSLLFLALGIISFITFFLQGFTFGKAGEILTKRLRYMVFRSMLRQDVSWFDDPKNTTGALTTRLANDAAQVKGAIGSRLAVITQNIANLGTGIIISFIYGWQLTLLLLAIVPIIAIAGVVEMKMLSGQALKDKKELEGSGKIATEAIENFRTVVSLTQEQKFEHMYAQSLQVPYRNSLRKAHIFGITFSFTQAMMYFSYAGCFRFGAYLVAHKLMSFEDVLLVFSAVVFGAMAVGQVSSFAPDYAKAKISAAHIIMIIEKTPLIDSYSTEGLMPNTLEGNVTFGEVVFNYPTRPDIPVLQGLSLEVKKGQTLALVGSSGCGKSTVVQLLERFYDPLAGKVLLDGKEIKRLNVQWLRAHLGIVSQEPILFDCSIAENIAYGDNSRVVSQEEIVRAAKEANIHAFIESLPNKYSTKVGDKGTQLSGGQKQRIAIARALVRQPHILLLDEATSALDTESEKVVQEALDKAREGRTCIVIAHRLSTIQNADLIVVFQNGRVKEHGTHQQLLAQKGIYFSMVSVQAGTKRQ

CCCN1C[C@H](CSC)C[C@@H]2c3cccc4[nH]cc(c34)C[C@H]21
active: fluorescence slope change [1] 72.8%
2: inclusion score [2]
inactive: period change [3] 0.02 h | inhibition [4] -6% | fluorescence ratio (interference) [5] 1 | outcome [6]

O=c1n(CCCN2CCN(c3cccc(Cl)c3)CC2)nc2ccccn12
inactive: period change [3] -0.06 h | inhibition [4] 0% | fluorescence ratio (interference) [5] 1 | outcome [7] | outcome [8] | outcome [9] | outcome [10] | outcome [6]
active: fluorescence slope change [1] 85.5%
2: inclusion score [2]

CCOC(=O)N1CCC(=C2c3ccc(Cl)cc3CCc3cccnc32)CC1
active: AC50 [9] 18.7 µM
inactive: period change [3] -0.1 h | inhibition [4] 0% | fluorescence ratio (interference) [5] 1 | remaining activity [11] 99.4% | outcome [7] | outcome [8] | outcome [6]

OCCN(CCO)c1nc(N2CCCCC2)c2nc(N(CCO)CCO)nc(N3CCCCC3)c2n1
inactive: period change [3] -0.245 h | inhibition [4] -2% | fluorescence ratio (interference) [5] 1 | remaining activity [11] 98% | outcome [8] | outcome [6]
active: AC50 [7] 20.9 µM | AC50 [12] 18.6 µM
2: inclusion score [2]

CC1(C)O[C@@H]2C[C@H]3[C@@H]4CCC5=CC(=O)C=C[C@]5(C)[C@@]4(F)[C@@H](O)C[C@]3(C)[C@]2(C(=O)CO)O1
inactive: outcome [13] | outcome [7] | outcome [9] | outcome [14] | outcome [12] | outcome [10] | outcome [15] | outcome [16]

CN(C)CCOC(c1ccccc1)c1ccccc1
inactive: period change [3] -0.01 h | inhibition [4] -1% | fluorescence ratio (interference) [5] 1 | outcome [8] | outcome [14] | outcome [12] | outcome [10] | outcome [15] | outcome [16] | outcome [6]
2: inclusion score [2]

Fc1ccc([C@@H]2CCNC[C@H]2COc2ccc3c(c2)OCO3)cc1
inactive: inhibition [4] -1% | fluorescence ratio (interference) [5] 0.9 | remaining activity [11] 109% | outcome [10] | outcome [6]

CCC(=O)O[C@]1(C(=O)CCl)[C@@H](C)C[C@H]2[C@@H]3CCC4=CC(=O)C=C[C@]4(C)[C@@]3(F)[C@@H](O)C[C@@]21C
inactive: outcome [13] | outcome [7] | outcome [8] | outcome [14] | outcome [10] | outcome [15]

C[C@]12C=CC(=O)C=C1CC[C@@H]1[C@@H]2[C@@H](O)C[C@@]2(C)[C@H]1CC[C@]2(O)C(=O)CO
inactive: outcome [13] | outcome [7] | outcome [8] | outcome [14] | outcome [15]

COc1ccc2c(c1)c(CC(=O)O)c(C)n2C(=O)c1ccc(Cl)cc1
2: inclusion score [2]
inactive: period change [3] 0.07 h | inhibition [4] -5% | fluorescence ratio (interference) [5] 1 | remaining activity [11] 120% | outcome [13] | outcome [12] | outcome [10] | outcome [15] | outcome [16]
active: fluorescence slope change [1] 95% | AC50 [7] 18.7 µM

C[C@@H]1CC(=O)NN=C1c1ccc(NN=C(C#N)C#N)cc1
active: AC50 [9] 23.5 µM | AC50 [14] 18.6 µM | AC50 [12] 9.34 µM

CC(=O)OCC(=O)[C@@]12OC(C)(C)O[C@@H]1C[C@H]1[C@@H]3C[C@H](F)C4=CC(=O)C=C[C@]4(C)[C@@]3(F)[C@@H](O)C[C@@]12C
inactive: fluorescence slope change [1] 14.5% | outcome [7] | outcome [8] | outcome [14] | outcome [12] | outcome [10] | outcome [16]

O=C1N=C(O)CN1/N=C/c1ccc(-c2ccc([N+](=O)[O-])cc2)o1
active: fluorescence slope change [1] 54.9%
1.5: inclusion score [2]
inactive: remaining activity [11] 110%

CNC(=O)Oc1ccc2c(c1)[C@]1(C)CCN(C)[C@@H]1N2C
inactive: period change [3] 0.16 h | inhibition [4] -2% | fluorescence ratio (interference) [5] 1 | outcome [6]
2: inclusion score [2]

Cc1c(OCC(F)(F)F)ccnc1CS(=O)c1nc2ccccc2[nH]1 (stereo not drawn)
inactive: period change [3] -0.035 h | inhibition [4] -2% | fluorescence ratio (interference) [5] 1 | remaining activity [11] 87.5% | outcome [13] | outcome [9] | outcome [14] | outcome [12] | outcome [10] | outcome [16] | outcome [6]
2: inclusion score [2]

CN(C)CCN(Cc1ccccc1)c1ccccn1
2: inclusion score [2]

COc1cc2nc(N3CCN(C(=O)c4ccco4)CC3)nc(N)c2cc1OC
inactive: inhibition [4] -1% | fluorescence ratio (interference) [5] 0.9 | remaining activity [11] 96.4% | outcome [6]
active: AC50 [9] 26.4 µM | AC50 [10] 14.8 µM

COc1ccccc1N1CCN(CCCNc2cc(=O)n(C)c(=O)n2C)CC1
inactive: period change [3] 0.18 h | inhibition [4] -4% | fluorescence ratio (interference) [5] 1 | remaining activity [11] 103% | outcome [6]

Nc1c2c(nc3ccccc13)CCCC2
active: fluorescence slope change [1] 56.2%
inactive: period change [3] -0.225 h | inhibition [4] -2% | fluorescence ratio (interference) [5] 1 | remaining activity [11] 109% | outcome [13] | outcome [7] | outcome [8] | outcome [9] | outcome [14] | outcome [12] | outcome [10] | outcome [15] | outcome [16] | outcome [6]
2: inclusion score [2]
